From PubChem BioAssay
The source made the active and inactive calls. Unless noted, no rule for the calls is given here.

Legend:
[1] = system: Wnt5a (protein binding on small-molecule microarray); assay: small molecules binding Wnt5a protein – biophysical, small-molecule microarray, 635/667 nm fluorescence, primary screen (AID 1142); details: 635 nm fluorescence, higher = more signal;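 also: fluorescence read at 667 nm with signal to noise per printed feature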
[2] = ATP-based viability of Huh7 replicon cells – cell-based, CellTiter-Glo luminescence, basal, 48 h, cytotoxicity control for HCV replication inhibitor project, primary screen (AID 1143); details: higher = more signal, called active from +8 up or from −8 down;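 also: Huh7 hepatoma cells carrying a hepatitis C replication reporter with no stimulus; test concentration not given here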
[3] = Pseudomonas biofilm growth suppression – PAO1 strain, BacTiter-Glo luminescence, LB-PBS, primary screen (AID 1144); details: P. aeruginosa PAO1 biofilm, 12 h, higher = more signal
[4] = basal CRE-LacZ reporter activity in PC12 – cell-based, unstimulated, primary screen (AID 1145); details: no forskolin, luminescence, 4.5 h, higher = more signal, called active from +8 up or from −8 down
[5] = forskolin-driven CRE-LacZ activity in PC12 – cell-based, CRE-LacZ reporter, forskolin-stimulated, primary screen (AID 1146); details: luminescence, 4.5 h, higher = more signal, called active from +8 up or from −8 down;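 also: PC12 cells with 6xCRE LacZ reporter stimulated by forskolin 10 µM; beta-galactosidase reporter signal reflecting CREB driven transcription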
[6] = target: Streptavidin (Streptomyces avidinii) (UniProt P22629); assay: compounds binding control protein streptavidin – biophysical, small-molecule microarray, 635/667 nm fluorescence, artefact control for SMM compound annotation, primary screen (AID 1147); details: higher = more signal;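 also: signal reflects streptavidin binding to arrayed compounds as a control protein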
Sequence of Streptavidin (Streptomyces avidinii) (P22629 whole entry, looked up): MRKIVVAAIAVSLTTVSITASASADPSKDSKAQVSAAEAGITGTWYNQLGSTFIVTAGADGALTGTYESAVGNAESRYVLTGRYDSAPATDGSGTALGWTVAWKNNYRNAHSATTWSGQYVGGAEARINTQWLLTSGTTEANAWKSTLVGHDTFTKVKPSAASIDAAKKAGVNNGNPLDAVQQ

[7] = probe aInhba binding on compound microarray – biochemical, small-molecule microarray, 635/667 nm fluorescence, primary screen (AID 1148); details: higher = more signal;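 also: score merges 667nm spot fluorescence with signal-to-noise for antibody binding to printed compounds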
Torsin-1A (Homo sapiens) [8] = target: Torsin-1A (Homo sapiens) (UniProt O14656); assay: TOR1A wild-type binding on microarray – cell lysate, small-molecule microarray, lysate, 635/667 nm, primary screen (AID 1149); details: COS7 hTOR1A-WT lysate, 635 nm fluorescence, higher = more signal
Sequence of Torsin-1A (Homo sapiens) (O14656 whole entry, looked up): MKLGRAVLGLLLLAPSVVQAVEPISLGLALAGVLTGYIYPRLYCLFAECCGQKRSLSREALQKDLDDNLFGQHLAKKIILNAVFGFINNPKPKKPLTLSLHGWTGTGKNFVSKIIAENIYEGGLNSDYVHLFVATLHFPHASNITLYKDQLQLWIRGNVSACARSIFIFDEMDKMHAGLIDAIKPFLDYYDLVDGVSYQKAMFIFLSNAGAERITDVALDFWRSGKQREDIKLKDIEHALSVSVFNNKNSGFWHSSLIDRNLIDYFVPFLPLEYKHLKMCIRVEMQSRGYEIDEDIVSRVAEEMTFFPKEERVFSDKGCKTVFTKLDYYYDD

Torsin-1A (Homo sapiens) [9] = target: Torsin-1A (Homo sapiens) (UniProt O14656); assay: torsin A mutant lysate binding on microarrays – cell lysate, small-molecule microarray, COS7 lysate, 635/667 nm fluorescence, primary screen (AID 1150); details: COS7 hTOR1A mutant lysate, 635 nm fluorescence, higher = more signal;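 also: score pools 667 nm emission and signal to noise measuring lysate protein binding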
[10] = system: Sonic hedgehog protein (Shh); assay: Sonic hedgehog microarray binding compounds – biochemical, small-molecule microarray, 635/667 nm fluorescence, primary screen (AID 1151); details: 635 nm fluorescence, higher = more signal;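 also: Shh protein binding to compounds spotted on small-molecule microarray slides; score combines spot fluorescence intensity with signal-to-noise across triplicate slides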
[11] = optical density shifts of acrAB sulA E. coli – strain DRC41, OD650, 48 h, E. coli filamentation inducer project, primary screen (AID 1152); details: higher = more signal, called active from +8 up or from −8 down;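 also: E. coli MC1000 strain DRC41 lacking acrAB efflux pump and sulA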
[12] = probe aLefty1 binding on compound microarray – biochemical, small-molecule microarray, 635/667 nm fluorescence, primary screen (AID 1153); details: higher = more signal;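 also: score merges spot fluorescence with signal-to-noise ratio from the scanned slide images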
[13] = plasmodial surface anion channel blockers, osmotic lysis – cell-based, P. falciparum Indochina, OD700, 1 h, primary screen (AID 1154); details: P. falciparum Indochina infected RBC osmotic lysis, higher = more signal, called active from +8 up or from −8 down
[14] = plasmodial surface anion channel blockers, osmotic lysis – cell-based, P. falciparum Indochina, OD700, 2 h, primary screen (AID 1155);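 also: lysis reports solute entry through the parasite surface anion channel PSAC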; details: P. falciparum Indochina infected erythrocytes, higher = more signal, called active from +8 up or from −8 down
[15] = changes in parasitized red cell lysis, either direction – P. falciparum Indochina, OD700, 3 h, PSAC antagonist project, primary screen (AID 1156); details: P. falciparum-infected erythrocytes, osmotic lysis, higher = more signal, called active from +8 up or from −8 down
[16] = plasmodial surface anion channel blockers, osmotic lysis – cell-based, P. falciparum Indochina, OD700, 18 h, primary screen (AID 1157); details: P. falciparum Indochina infected erythrocytes, osmotic lysis OD700, 18 h; higher = more signal, called active from +8 up or from −8 down
[17] = S6 kinase pathway phospho-S6 level changes – cell-based, A549, cytoblot, luminescence, serum-stimulated, primary screen (AID 1158); details: 5 h, higher = more signal;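 also: serum-stimulated A549 lung adenocarcinoma cells; signal is phosphorylated S6 detected by cytoblot immunostaining with HRP secondary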
[18] = target: NADPH oxidase 2 (Homo sapiens) (UniProt P04839); assay: compounds shifting NOX2 Amplex Red fluorescence – cell-based, HEK293-NOX2, PMA-stimulated, NOX inhibitor project, primary screen (AID 1159); details: 45 min, higher = more signal, called active from +8 up or from −8 down; also: test concentration not given here
Sequence of NADPH oxidase 2 (Homo sapiens) (P04839 whole entry, looked up): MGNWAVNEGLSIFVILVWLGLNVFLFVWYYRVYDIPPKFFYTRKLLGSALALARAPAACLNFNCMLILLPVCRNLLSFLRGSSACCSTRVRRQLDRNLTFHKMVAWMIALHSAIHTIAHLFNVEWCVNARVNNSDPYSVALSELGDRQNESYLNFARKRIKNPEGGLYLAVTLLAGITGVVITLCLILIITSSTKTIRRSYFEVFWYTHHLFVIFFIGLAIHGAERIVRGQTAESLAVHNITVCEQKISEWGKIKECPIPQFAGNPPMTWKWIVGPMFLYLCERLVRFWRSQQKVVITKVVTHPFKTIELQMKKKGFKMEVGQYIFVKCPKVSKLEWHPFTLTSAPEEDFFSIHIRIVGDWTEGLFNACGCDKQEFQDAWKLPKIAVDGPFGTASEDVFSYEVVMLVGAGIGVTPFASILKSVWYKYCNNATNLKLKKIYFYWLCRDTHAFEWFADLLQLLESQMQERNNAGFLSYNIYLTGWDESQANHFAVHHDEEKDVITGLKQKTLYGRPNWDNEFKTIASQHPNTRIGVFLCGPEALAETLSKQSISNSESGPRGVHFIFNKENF

[19] = target: NADPH oxidase 4 (Homo sapiens) (UniProt Q9NPH5); assay: compounds shifting NOX4 Amplex Red fluorescence – cell-based, HEK293-NOX4, tetracycline-induced, NOX inhibitor project, primary screen (AID 1160); details: HEK293-NOX4, Amplex Red H2O2 fluorescence, 45 min; higher = more signal, called active from +8 up or from −8 down
Sequence of NADPH oxidase 4 (Homo sapiens) (Q9NPH5 whole entry, looked up): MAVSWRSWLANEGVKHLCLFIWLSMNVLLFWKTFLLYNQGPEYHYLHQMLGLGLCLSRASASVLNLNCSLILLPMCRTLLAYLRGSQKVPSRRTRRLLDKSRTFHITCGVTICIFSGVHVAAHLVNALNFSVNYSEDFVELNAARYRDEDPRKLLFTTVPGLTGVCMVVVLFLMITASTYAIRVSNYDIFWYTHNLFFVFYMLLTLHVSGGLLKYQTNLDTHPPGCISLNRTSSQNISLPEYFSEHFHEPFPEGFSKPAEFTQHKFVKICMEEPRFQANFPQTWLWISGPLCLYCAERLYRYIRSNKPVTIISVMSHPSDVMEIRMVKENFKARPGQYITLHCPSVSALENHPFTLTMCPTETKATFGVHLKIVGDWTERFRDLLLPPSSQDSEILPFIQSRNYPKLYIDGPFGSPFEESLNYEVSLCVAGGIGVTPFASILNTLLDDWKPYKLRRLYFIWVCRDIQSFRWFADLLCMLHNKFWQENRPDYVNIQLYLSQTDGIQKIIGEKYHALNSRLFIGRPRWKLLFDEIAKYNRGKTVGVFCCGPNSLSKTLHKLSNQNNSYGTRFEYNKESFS

[20] = target: NADPH oxidase 5 (Homo sapiens) (UniProt Q96PH1); assay: compounds shifting NOX5 Amplex Red fluorescence – cell-based, HEK293-NOX5, NOX inhibitor project, primary screen (AID 1161); details: HEK293-NOX5, ionomycin, 45 min, higher = more signal
Sequence of NADPH oxidase 5 (Homo sapiens) (Q96PH1 whole entry, looked up): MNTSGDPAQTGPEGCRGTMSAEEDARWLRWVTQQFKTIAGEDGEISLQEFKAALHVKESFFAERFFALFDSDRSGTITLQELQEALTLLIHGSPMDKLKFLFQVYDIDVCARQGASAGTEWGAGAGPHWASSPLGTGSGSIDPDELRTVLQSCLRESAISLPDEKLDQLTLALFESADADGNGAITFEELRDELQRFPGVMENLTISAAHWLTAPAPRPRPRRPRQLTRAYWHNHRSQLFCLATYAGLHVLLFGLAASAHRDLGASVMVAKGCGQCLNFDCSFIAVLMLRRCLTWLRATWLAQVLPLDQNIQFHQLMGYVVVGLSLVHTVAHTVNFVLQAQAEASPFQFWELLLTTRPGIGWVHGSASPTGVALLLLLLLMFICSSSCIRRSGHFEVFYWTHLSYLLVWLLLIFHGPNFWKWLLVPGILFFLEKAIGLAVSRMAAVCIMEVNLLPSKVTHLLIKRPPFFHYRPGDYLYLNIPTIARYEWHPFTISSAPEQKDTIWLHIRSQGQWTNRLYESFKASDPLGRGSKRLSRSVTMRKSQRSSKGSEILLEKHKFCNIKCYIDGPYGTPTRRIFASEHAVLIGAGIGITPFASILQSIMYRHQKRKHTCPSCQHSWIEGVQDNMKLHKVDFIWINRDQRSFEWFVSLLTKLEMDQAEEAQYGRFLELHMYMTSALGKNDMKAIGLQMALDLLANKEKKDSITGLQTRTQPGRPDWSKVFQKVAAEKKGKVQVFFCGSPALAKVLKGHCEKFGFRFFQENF

SMILES: COC(=O)C[C@H]1O[C@]2(C(=O)N(C)c3ccccc32)[C@@H](C)[C@@H]1[Si](C)(C)c1ccc(C)cc1
- composite z-score [1]: 0.139
- z-score [2]: -3.88 (inactive)
- z-score [3]: 0.92 (inactive)
- z-score [4]: 1.31 (inactive)
- z-score [5]: -0.73 (inactive)
- composite z-score [6]: 0.0785
- composite z-score [7]: -0.0403
- composite z-score (Torsin-1A (Homo sapiens) [8]): 0.559
- composite z-score (Torsin-1A (Homo sapiens) [9]): 0.346
- composite z-score [10]: 0.763
- z-score [11]: 1.6 (inactive)
- composite z-score [12]: -0.0789
- z-score [13]: 2.58 (inactive)
- z-score [14]: 0.894 (inactive)
- z-score [15]: 0.0094 (inactive)
- z-score [16]: 0.426 (inactive)
- z-score [17]: 0.559
- z-score [18]: 0.626 (inactive)
- z-score [19]: 0.00059 (inactive)
- z-score [20]: -1.59

SMILES: COC(=O)[C@@]1(Cc2ccc(OC)cc2)[C@H]2c3cc(C(=O)N(C)C)n(Cc4nc5ccccc5[nH]4)c3C[C@H]2CN1C(=O)c1ccccc1
- composite z-score [1]: 0.38
- z-score [2]: -3.83 (inactive)
- z-score [3]: 0.179 (inactive)
- z-score [4]: -0.375 (inactive)
- z-score [5]: -0.139 (inactive)
- composite z-score [6]: 1.12
- composite z-score [7]: 0.698
- composite z-score (Torsin-1A (Homo sapiens) [8]): 0.314
- composite z-score (Torsin-1A (Homo sapiens) [9]): 0.432
- composite z-score [10]: -0.388
- z-score [11]: -2.02 (inactive)
- composite z-score [12]: 0.905
- z-score [13]: 2.03 (inactive)
- z-score [14]: 0.724 (inactive)
- z-score [15]: 0.482 (inactive)
- z-score [16]: 1.25 (inactive)
- z-score [17]: 0.123
- z-score [18]: 0.576 (inactive)
- z-score [19]: 1.85 (inactive)
- z-score [20]: 2.4

SMILES: Cc1ccc(S[C@]2(C(=O)NCC(C)C)CC(=O)N(Cc3ccccc3Cl)[C@@H]2c2ccc(CO)cc2I)cc1
- composite z-score [1]: -0.296
- z-score [2]: -0.521 (inactive)
- z-score [3]: -0.505 (inactive)
- z-score [4]: -0.904 (inactive)
- z-score [5]: 0.442 (inactive)
- composite z-score [6]: -0.942
- composite z-score [7]: -0.176
- composite z-score (Torsin-1A (Homo sapiens) [8]): -0.276
- composite z-score (Torsin-1A (Homo sapiens) [9]): -0.682
- composite z-score [10]: 0.196
- z-score [11]: -0.455 (inactive)
- composite z-score [12]: 0.258
- z-score [13]: 3.05 (inactive)
- z-score [14]: 0.592 (inactive)
- z-score [15]: 1.24 (inactive)
- z-score [16]: 0.254 (inactive)
- z-score [17]: 0.464
- z-score [18]: 2.55 (inactive)
- z-score [19]: -0.402 (inactive)
- z-score [20]: 1.52

SMILES: COc1cc(CO)cc(I)c1O[C@H]1C=C(C(=O)NCCO)C[C@@H](NCc2ccccc2F)[C@@H]1O
- composite z-score [1]: -0.145
- z-score [2]: -0.466 (inactive)
- z-score [3]: -0.251 (inactive)
- z-score [4]: 9.26 (active)
- z-score [5]: -1.22 (inactive)
- composite z-score [6]: -0.0401
- composite z-score [7]: -0.128
- composite z-score (Torsin-1A (Homo sapiens) [8]): 0.235
- composite z-score (Torsin-1A (Homo sapiens) [9]): -0.175
- composite z-score [10]: 0.485
- z-score [11]: 1.96 (inactive)
- composite z-score [12]: -0.117
- z-score [13]: 22.2 (active)
- z-score [14]: 4.37 (inactive)
- z-score [15]: 3.59 (inactive)
- z-score [16]: 1.09 (inactive)
- z-score [17]: 0.51
- z-score [18]: 0.0575 (inactive)
- z-score [19]: -0.344 (inactive)
- z-score [20]: -1.69

SMILES: CN(C)CCCNC(=O)[C@@H]1c2ccccc2C(=O)N(CC23CC4CC(CC(C4)C2)C3)[C@H]1c1ccc(CO)cc1
- composite z-score [1]: 0.528
- z-score [2]: -4.72 (inactive)
- z-score [3]: -0.465 (inactive)
- z-score [4]: -0.322 (inactive)
- z-score [5]: -0.0221 (inactive)
- composite z-score [6]: 1.12
- composite z-score [7]: 0.016
- composite z-score (Torsin-1A (Homo sapiens) [8]): 0.954
- composite z-score (Torsin-1A (Homo sapiens) [9]): 0.808
- composite z-score [10]: 1.5
- z-score [11]: 0.0377 (inactive)
- composite z-score [12]: -0.262
- z-score [13]: 1.1 (inactive)
- z-score [14]: 0.964 (inactive)
- z-score [15]: 0.648 (inactive)
- z-score [16]: 1.09 (inactive)
- z-score [17]: -0.245
- z-score [18]: -2.04 (inactive)
- z-score [19]: -0.633 (inactive)
- z-score [20]: -0.657

SMILES: COC(=O)[C@@]1(Cc2ccccc2)[C@H]2c3cc(C(=O)N4CCCC4)n(Cc4ccsc4Br)c3C[C@H]2CN1C(=O)c1ccccc1
- composite z-score [1]: 0.38
- z-score [2]: -3.12 (inactive)
- z-score [3]: 0.389 (inactive)
- z-score [4]: 0.201 (inactive)
- z-score [5]: -0.813 (inactive)
- composite z-score [6]: 1.21
- composite z-score [7]: 0.407
- composite z-score (Torsin-1A (Homo sapiens) [8]): 0.147
- composite z-score (Torsin-1A (Homo sapiens) [9]): 0.894
- composite z-score [10]: -1.01
- z-score [11]: -1.82 (inactive)
- composite z-score [12]: 0.451
- z-score [13]: 7 (inactive)
- z-score [14]: 1.07 (inactive)
- z-score [15]: 1.04 (inactive)
- z-score [16]: 1.03 (inactive)
- z-score [17]: -0.215
- z-score [18]: 0.0188 (inactive)
- z-score [19]: 0.707 (inactive)
- z-score [20]: -2.92

SMILES: CCOC(=O)C[C@H]1[C@H](OC(=O)c2ccccc2-c2ccccc2)[C@@H](NC(=O)c2ccc3ccccc3n2)c2cc(OCCCO)ccc2N1C(=O)c1ccc2ccccc2n1
- composite z-score [1]: 0.191
- z-score [2]: -0.688 (inactive)
- z-score [3]: -1.37 (inactive)
- z-score [4]: 1.22 (inactive)
- z-score [5]: 0.305 (inactive)
- composite z-score [6]: 1.07
- composite z-score [7]: -0.117
- composite z-score (Torsin-1A (Homo sapiens) [8]): -0.137
- composite z-score (Torsin-1A (Homo sapiens) [9]): -0.184
- composite z-score [10]: 0.389
- z-score [11]: 1.17 (inactive)
- composite z-score [12]: -0.0747
- z-score [13]: 3.67 (inactive)
- z-score [14]: -0.774 (inactive)
- z-score [15]: -1.88 (inactive)
- z-score [16]: -2.15 (inactive)
- z-score [17]: 0.112
- z-score [18]: 1.18 (inactive)
- z-score [19]: 1.07 (inactive)
- z-score [20]: 2.5

SMILES: CN1C(=O)C2C=CC(C(O)Cc3ccccc3)N(N(c3ccccc3)c3ccccc3)C2C1=O (stereo not given)
- composite z-score [1]: 0.0159
- z-score [2]: 0.443 (inactive)
- z-score [3]: -0.597 (inactive)
- z-score [4]: 0.264 (inactive)
- z-score [5]: 0.6 (inactive)
- composite z-score [6]: 2.18
- composite z-score [7]: 0.191
- composite z-score (Torsin-1A (Homo sapiens) [8]): 0.0867
- composite z-score (Torsin-1A (Homo sapiens) [9]): 0.25
- composite z-score [10]: -0.572
- z-score [11]: -1.29 (inactive)
- composite z-score [12]: 0.137
- z-score [13]: 1.15 (inactive)
- z-score [14]: 1.09 (inactive)
- z-score [15]: 0.449 (inactive)
- z-score [16]: 0.679 (inactive)
- z-score [17]: -1.07
- z-score [18]: -0.0622 (inactive)
- z-score [19]: -0.198 (inactive)
- z-score [20]: 0.158

SMILES: CCOC(=O)C1=CC[C@@H](c2cc(Cl)ccc2Cl)N(S(=O)(=O)c2ccc(C)cc2)[C@H]1c1ccc(OC)cc1
- composite z-score [1]: 1.11
- z-score [2]: -4.08 (inactive)
- z-score [3]: 0.42 (inactive)
- z-score [4]: 0.472 (inactive)
- z-score [5]: -0.555 (inactive)
- composite z-score [6]: 0.0102
- composite z-score [7]: 0.482
- composite z-score (Torsin-1A (Homo sapiens) [8]): 0.234
- composite z-score (Torsin-1A (Homo sapiens) [9]): 0.42
- composite z-score [10]: 0.172
- z-score [11]: -0.718 (inactive)
- composite z-score [12]: 0.369
- z-score [13]: 2.98 (inactive)
- z-score [14]: 1.92 (inactive)
- z-score [15]: 0.926 (inactive)
- z-score [16]: 0.826 (inactive)
- z-score [17]: -0.371
- z-score [18]: 0.28 (inactive)
- z-score [19]: -0.51 (inactive)
- z-score [20]: 0.465
